The campaign covered roughly 320,000 compounds. About 8,000 (2.5%) were called active. Rule as the data show it: active = activation above about 47%; inactive = the rest. Only a selection was taken, and actives are over-represented in it overall.
What follows are compounds tested against Aryl hydrocarbon receptor (Homo sapiens) (UniProt P35869) (assay: AHR activators, primary screen, cell-based, luminescence, luciferase reporter, human (AID 2796;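 also: 0% = vehicle wells and 100% = reference agonist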)). Conditions: AHR-responsive luciferase reporter cells, at 5 µM, active compounds read high.
Aryl hydrocarbon receptor (Homo sapiens), sequence (P35869 whole entry, looked up): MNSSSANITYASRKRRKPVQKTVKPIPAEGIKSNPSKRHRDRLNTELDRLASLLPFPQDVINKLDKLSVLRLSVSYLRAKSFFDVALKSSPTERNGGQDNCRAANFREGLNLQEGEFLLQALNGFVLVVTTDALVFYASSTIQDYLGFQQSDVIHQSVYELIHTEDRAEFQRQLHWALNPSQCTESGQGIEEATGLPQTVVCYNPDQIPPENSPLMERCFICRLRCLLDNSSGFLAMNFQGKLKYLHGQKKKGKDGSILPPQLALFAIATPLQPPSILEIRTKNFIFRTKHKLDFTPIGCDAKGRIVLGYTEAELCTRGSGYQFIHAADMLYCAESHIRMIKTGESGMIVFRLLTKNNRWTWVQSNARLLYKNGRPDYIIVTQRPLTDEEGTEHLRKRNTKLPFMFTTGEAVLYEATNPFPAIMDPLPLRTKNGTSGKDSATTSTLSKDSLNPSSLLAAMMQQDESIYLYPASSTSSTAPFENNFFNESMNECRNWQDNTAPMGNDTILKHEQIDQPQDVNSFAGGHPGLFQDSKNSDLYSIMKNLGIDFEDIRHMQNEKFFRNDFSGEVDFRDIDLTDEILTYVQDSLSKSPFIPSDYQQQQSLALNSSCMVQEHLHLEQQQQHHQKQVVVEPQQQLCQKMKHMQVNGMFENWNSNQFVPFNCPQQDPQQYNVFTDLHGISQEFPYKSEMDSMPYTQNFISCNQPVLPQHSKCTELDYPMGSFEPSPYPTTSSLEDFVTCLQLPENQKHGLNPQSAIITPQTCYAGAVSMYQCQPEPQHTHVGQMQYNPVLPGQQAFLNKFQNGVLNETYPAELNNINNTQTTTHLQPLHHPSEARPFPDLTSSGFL

| Structure (SMILES) | activation |
| --- | --- |
| Cn1c(=O)c(C(=O)Nc2ncccn2)c(O)c2ccccc21 | 66.7% (active) |
| COc1cccc(NC(=S)N(CCc2c(C)[nH]c3ccccc23)Cc2ccco2)c1 | 12% (inactive) |
| O=c1ccc2cc(S(=O)(=O)Nc3ccccc3F)ccc2o1 | -0.99% (inactive) |
| O=C(Nc1cccc(NC(=O)c2cccc(F)c2)c1)c1ccccc1 | 26.6% (inactive) |
| CCOC(=O)c1nc(-c2ccc3c(c2)OCO3)[nH]c1C | 102% (active) |
| CC(=O)NCC(=O)N(C)C(C(=O)Nc1ccc2c(c1)OCCO2)c1ccccc1 (stereo not drawn) | 15% (inactive) |
| O=C(Nc1ccc(N2CCOCC2)nc1)c1c(F)cccc1F | -5.89% (inactive) |
| CCOC(=O)C1CCN(c2ncnc3c2c(-c2ccccc2)cn3-c2ccc(C)cc2)CC1 | -0.73% (inactive) |
| CCOc1ccc(S(=O)(=O)Nc2nc3cc(OC)ccc3s2)cc1 | -1.36% (inactive) |
| Cc1nnc(SCC(=O)NC(=O)NC2CCCC2)n1N | 1.5% (inactive) |
| Cc1ccc(NC(=O)COC(=O)CNC(=O)c2ccc(Cl)cc2Cl)cc1S(=O)(=O)N1CCOCC1 | -1.57% (inactive) |
| C=CCc1cccc2cc(C(=O)Nc3ccc(NC(C)=O)cc3)c(=O)oc12 | 16.9% (inactive) |
| Fc1ccc(/C=N/Nc2nc(-c3cccnc3)nc3ccccc23)cc1 | 69.7% (active) |
| Cc1cccc2cc(CN(Cc3nnnn3Cc3ccccc3)C3CCCC3)c(=O)[nH]c12 | 12.9% (inactive) |
| Cc1noc(C)c1CSCC(=O)Nc1nc2ccc(Oc3ccccc3)cc2s1 | 17.8% (inactive) |
| COc1cccc(OC)c1C(=O)Nc1sc2c(c1C(N)=O)CCCC2 | 49.1% (active) |
| CCN1CCCC1CNC(=O)c1cc2c(=O)n(C)c3ccccc3c2n1C (stereo not drawn) | 3.13% (inactive) |
| COc1ccc(NC(=O)CN(C)CC(=O)Nc2cccc(C(F)(F)F)c2)cc1 | 0.79% (inactive) |
| COc1ccc(CCNC(=O)c2ccccc2OCc2ccccc2)cc1 | -0.83% (inactive) |
| O=C(NC1CCCC1)C1CCN(C(=O)Nc2cccc(Cl)c2)CC1 | 0.72% (inactive) |
| CN1CCN(/N=C/c2ccc(-c3ccc([N+](=O)[O-])cc3)o2)CC1 | 38.6% (inactive) |
| COc1cccc2sc(N(CCCN(C)C)C(=O)C(c3ccccc3)c3ccccc3)nc12 | -0.96% (inactive) |
| CC(=O)n1cc([C@H]2C=C(C(=O)N3CCOCC3)O[C@@H](OCc3ccc(CO)cc3)C2)c2ccccc21 | 3.74% (inactive) |
| CCCCN(CC(=O)NC(C)(C)C)C(=O)C(=O)Nc1ccc2c(c1)OCCO2 | 7.49% (inactive) |

| Structure (SMILES) | activation |
| --- | --- |
| C[C@@H]1CN([C@H](C)CO)C(=O)c2cc(NC(=O)NC3CCCCC3)ccc2O[C@H]1CN(C)S(C)(=O)=O | -0.98% (inactive) |
| CC(C)C[C@H](CO)Nc1nc(N(C)c2cccc(Cl)c2)c2ncn(C(C)C)c2n1 | 14.5% (inactive) |
| CCOC(=O)C1=C(COC(=O)[C@H](C)NS(=O)(=O)c2ccccc2F)NC(=O)NC1C (stereo partly drawn) | -0.94% (inactive) |
| C=CCNC(=O)c1ccc2c3n(nc2c1)-c1ccc(C)cc1CO3 | -9.75% (inactive) |
| N#CC1(NC(=O)COc2ccc3oc4ccccc4c3c2)CCCCC1 | 4.73% (inactive) |
| O=C(COc1ccccc1)Nc1ccc(C(=O)N2CCCC2)cc1 | -2.51% (inactive) |
| O=C(NCCCn1ccnc1)c1cc2c(s1)CCCC2 | 46.3% (inactive) |
| COc1ccc(/C=C/c2noc(-c3ccccc3OC(C)=O)n2)cc1 | 2.04% (inactive) |
| COc1ccc(Nc2nnc(C)c3ccccc23)cc1 | 102% (active) |
| COc1cc(/C=N\NC(=O)c2nonc2N)c(OC)cc1Br | 15.2% (inactive) |
| COc1cc(C(=O)Nc2nccs2)cc(OC)c1OC | 51.3% (active) |
| COC(=O)c1ccc(CNC(=O)c2ccc(S(=O)(=O)N3CCCCCC3)cc2)cc1 | -0.2% (inactive) |
| Cc1ccc(C(=O)NCC(=O)OCc2nnc(-c3ccccc3)o2)cc1 | 1.68% (inactive) |
| O=C(Nc1ccc(Br)cc1F)C1CC(=O)N(C2CCCCC2)C1 (stereo not drawn) | 0.73% (inactive) |
| COc1ccc(/C=N/Nc2cc(N3CCOCC3)nc(C)n2)c(OC)c1 | 69.5% (active) |
| CCc1ccc2nc3sc(C(=O)Nc4nnc(CC)s4)c(N)c3cc2c1 | 0.59% (inactive) |
| CCOC(=O)c1ccc(NC(=O)C2CC(=O)N(c3ccc4c(c3)OCCO4)C2)cc1 (stereo not drawn) | -1.04% (inactive) |
| COc1cc(/C=C/C(=O)Nc2ccc(OC)c(S(=O)(=O)N3CCOCC3)c2)ccc1OCC#N | -0.9% (inactive) |
| CCOc1cc2[nH]c(=S)n(CCN3CCCCC3C)c(=O)c2cc1OCC (stereo not drawn) | 7.8% (inactive) |
| Cc1cccc(N=Nc2c(O)[nH]c3ccc(F)cc23)c1 | 93% (active) |
| CCOC(=O)Cc1csc(SCc2cc(=O)oc3cc(O)ccc23)n1 | -1.46% (inactive) |
| Cn1cccc1C(=O)OCC(=O)NCCc1ccccc1 | 7.54% (inactive) |
| CCn1c2ccccc2c2cc(NC(=O)COC(=O)c3ccccc3Br)ccc21 | 62.5% (active) |
| COc1cccc(-c2nc3cc(C)ccc3o2)c1 | 83.1% (active) |

| Structure (SMILES) | activation |
| --- | --- |
| C/C(=N\NC(=O)C(N)=O)c1ccc2c(c1)OCCO2 | 3.27% (inactive) |
| C=CCN1C(=O)C2(OCCCO2)c2cccc(Cl)c21 | -2.96% (inactive) |
| CC(=O)c1ccc(NC(=O)CCNS(=O)(=O)c2cc(Br)cnc2N)cc1 | 2.25% (inactive) |
| CCCCCc1ccc(-c2ccc(C(=O)O)cc2)nc1 | -9.97% (inactive) |
| Fc1ccc2cnc(-c3ccccc3)cc2c1 | 31.9% (inactive) |
| N#Cc1ccc(OCCN2C(=O)NC3(CCSC3)C2=O)cc1 (stereo not drawn) | -2.11% (inactive) |
| CN(C)C(=O)c1ccc(NC(=O)COC(=O)c2cc3c(s2)CCCCC3)cc1 | -0.09% (inactive) |
| O=C(N/N=C/c1cccc(Br)c1)c1ccc(N2CCCC2=O)cc1 | -0.14% (inactive) |
| C/C(=N\NC(=O)c1cccc([N+](=O)[O-])c1)c1cccnc1 | 43% (inactive) |
| Cc1c(CN2CCC(CO)(CCOc3ccccc3)CC2)[nH]c2ccc(Cl)cc12 | 6.78% (inactive) |
| C=CCN(C(=O)c1cc(C)cc(C)c1)C1(C(=O)Nc2ccccc2)CCN(C(C)C)CC1 | 5.4% (inactive) |
| CC(NC(=O)COC(=O)c1ccc(Cl)cc1O)c1ccc(F)cc1 (stereo not drawn) | 3.35% (inactive) |
| CC(C)CNC(=S)NNC(=O)c1nn(C)cc1Cl | -3.07% (inactive) |
| COc1ccc(CCNC(=O)CCNS(=O)(=O)c2cc(Br)cnc2N)cc1OC | -0.76% (inactive) |
| O=C1CCN(Cc2ccc([N+](=O)[O-])cc2)CCN1[C@H](CO)Cc1ccccc1 | 0.87% (inactive) |
| O=C(NN=Cc1ccc(N2CCOCC2)cc1)c1cc2ccccc2cc1O | 11.3% (inactive) |
| Cc1ccc(NC(=O)CSc2cccc3cccnc23)c(C)c1 | 10.7% (inactive) |
| CC(C)n1ncc2c(C(=O)NCc3ccccc3CN(C)C)cc(C3CC3)nc21 | 2.81% (inactive) |
| N#C/C(=C(/O)COc1cccc2ccccc12)c1nc2ccccc2[nH]1 | 93.7% (active) |
| Cc1cc(Nc2ccc(Br)cc2)nc2ccccc12 | 54.1% (active) |
| O=C1c2cccc3cccc(c23)C(=O)N1c1cccc(O)c1 | -1.76% (inactive) |
| COc1ccc(CCNC(=O)C(=O)NCC2CCNCC2)cc1OC | -0.68% (inactive) |
| Cc1cc2c(cc1S(=O)(=O)NCc1ccc(Cl)cc1)OCC(=O)N2 | 1% (inactive) |
| Cc1ccc(-c2nc3ccccc3[nH]2)cc1N | 47.4% (active) |

| Structure (SMILES) | activation |
| --- | --- |
| COCc1c(C(=O)OCC(=O)Nc2ccc(OC(F)F)cc2)oc2ccccc12 | -0.02% (inactive) |
| Cc1ncn2cc(-c3ccc(Cl)cc3Cl)[nH]c(=O)c12 | 56.5% (active) |
| Cn1nc(-c2ccccc2)c2cc([N+](=O)[O-])ccc21 | 67.7% (active) |
| COc1ccc(OCC(=O)Nc2cc(C)c(Cl)cc2OC)c([N+](=O)[O-])c1 | 3.52% (inactive) |
| Cn1cc(CCC(=O)NCc2ccc3c(c2)OCO3)c2ccccc21 | 8.58% (inactive) |
| COc1cccc(CNc2ncc(-c3ccccc3)n2C)c1 | 8.66% (inactive) |
| O=C1C=C(c2ccc(Cl)cc2)C(=O)N1Nc1ccccc1 | -0.76% (inactive) |
| COc1cc(OC)cc(-c2sc3ccc(OC)cc3c2-c2ccc3cc[nH]c3c2)c1 | 13% (inactive) |
| CN(C)C1=NC[C@H](Cc2ccccc2)N1CCc1ccc(F)cc1 | 5.16% (inactive) |
| Cn1c(-c2ccc(C(=O)c3ccccc3)s2)nc2ccccc21 | -15% (inactive) |
| CCN(CC(=O)Nc1c(F)cccc1F)C(=O)C1CCC1 | -0.62% (inactive) |
| Cc1nn(Cc2ccccc2)c(C)c1C(=O)NCCCN1CCCC1=O | 2.56% (inactive) |
| Cc1nc2sc(C(=O)c3ccccc3)c(N)c2c2c1CCCC2 | 85.3% (active) |
| CN1CCc2ccccc2C1Cc1ccccc1NC(=O)c1sc2ccccc2c1Cl (stereo not drawn) | 11.4% (inactive) |
| O=C(Nc1ccncc1)c1cc(-c2ccccn2)nc2ccc(Br)cc12 | 4.97% (inactive) |
| C/C(=N\NC(=O)CNc1cccc2ccccc12)c1ccc(Br)s1 | 91.4% (active) |
| Cc1cc(F)ccc1S(=O)(=O)Nc1ccc(C(=O)N(C)Cc2ccco2)cc1 | -1.13% (inactive) |
| C/C(=N\N)c1c(-c2ccccc2)c2cc(Br)ccc2[nH]c1=O | 2.69% (inactive) |
| O=S(=O)(Nc1ncccn1)c1ccc(NS(=O)(=O)c2cccc(Cl)c2Cl)cc1 | 0.76% (inactive) |
| Cc1occc1C(=O)Nc1cccc(S(=O)(=O)N2CCOCC2)c1 | 3.12% (inactive) |
| COc1cc(OC)c(C(=O)Nc2ccc(N(C)C)cc2)cc1OC | -7.49% (inactive) |

Reference: PubChem BioAssay AID2796 (The Scripps Research Institute Molecular Screening Center, 2010)
